PubChem BioAssay (Tox21)
Records with an inconclusive call do not appear. Where a call stands in place of a potency, no number is given. Active and inactive are the calls of the source. Unless noted, the call rests on the fitted dose curve.

Legend:
[1] = Nuclear factor erythroid 2-related factor 2/antioxidant responsive element (Nrf2/ARE) small molecule agonists: qHTS cell viability counter screen in human keratinocytes (AID 1919968; active means well fitted curve in the direction sought with a large enough effect in the repeat runs; an effect the other way counts as inactive or inconclusive; further: nearly all actives have a fitted effect of over 55% in size)
In short: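 KeratinoSens cells (HaCaT keratinocytes stably carrying an ARE-luciferase reporter) were seeded at 1,500 cells/well and rested 5 h at 37 C/5% CO2. They were then exposed to compounds in DMSO for 23 h. Viability was read by CellTiter-Fluor fluorescence after 1 h.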

[2] = Nuclear factor erythroid 2-related factor 2/antioxidant responsive element (Nrf2/ARE) small molecule agonists: luciferase reporter gene qHTS assay in human keratinocytes (AID 1919969); further: nearly all actives have a fitted effect of over 35% in size; further: potency means the concentration at half of the fitted maximal effect
[3] = target: Gonadotropin-releasing hormone receptor (Homo sapiens) (UniProt P30968); assay: Human gonadotropin-releasing hormone receptor (GnRHR) small molecule agonists, calcium flux assay in GnRHR-HEK293 cells (AID 1920063); further: nearly all actives have a fitted effect of over 35% in size
Sequence of Gonadotropin-releasing hormone receptor (Homo sapiens) (P30968 whole entry, looked up): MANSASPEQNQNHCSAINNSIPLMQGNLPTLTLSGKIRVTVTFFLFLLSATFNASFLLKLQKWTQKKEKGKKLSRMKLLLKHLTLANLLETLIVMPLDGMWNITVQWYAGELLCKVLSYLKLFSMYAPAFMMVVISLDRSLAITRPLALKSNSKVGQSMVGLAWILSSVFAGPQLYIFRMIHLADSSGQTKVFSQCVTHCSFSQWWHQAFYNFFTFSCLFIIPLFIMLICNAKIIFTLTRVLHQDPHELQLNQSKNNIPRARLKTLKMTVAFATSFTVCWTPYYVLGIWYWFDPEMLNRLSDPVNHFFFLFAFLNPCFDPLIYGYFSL
In short: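 HEK293 cells stably expressing human GnRHR were plated 18 h at 37 °C, loaded with calcium dye 1 h at 37 °C, then given compound in agonist mode; fluorescence (Ex/Em 480/540) read kinetically for 3 min at 1 s intervals.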

[4] = target: KiSS-1 receptor (Homo sapiens) (UniProt Q969F8); assay: Human kisspeptin (KISS1R) small molecule agonists, calcium flux assay in KISS1R-HEK293 cells (AID 1920064; active means well fitted curve in the direction sought with a large enough effect in the repeat runs; an effect the other way counts as inactive or inconclusive)
Sequence of KiSS-1 receptor (Homo sapiens) (Q969F8 whole entry, looked up): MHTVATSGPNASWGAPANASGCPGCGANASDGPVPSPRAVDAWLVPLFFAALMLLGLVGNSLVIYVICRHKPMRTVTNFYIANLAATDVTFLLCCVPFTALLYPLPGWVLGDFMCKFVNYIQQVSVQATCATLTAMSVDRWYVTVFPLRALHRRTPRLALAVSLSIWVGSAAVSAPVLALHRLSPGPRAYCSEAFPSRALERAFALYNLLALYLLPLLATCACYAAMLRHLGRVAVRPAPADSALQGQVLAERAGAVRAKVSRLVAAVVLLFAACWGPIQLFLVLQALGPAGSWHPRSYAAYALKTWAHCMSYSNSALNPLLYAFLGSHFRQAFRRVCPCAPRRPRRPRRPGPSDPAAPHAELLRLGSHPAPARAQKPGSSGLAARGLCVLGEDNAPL
In short: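 HEK293 cells stably expressing human KISS1R were plated 18 h at 37 °C, loaded with calcium dye for 1 h at 37 °C, then given compound by pin tool. Fluorescence (Ex/Em 480/540) was read kinetically for 3 min.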

[5] = G protein-coupled receptor (GPCR) small molecule agonists, calcium flux assay: HEK293 wild type cell line counter screen (AID 1920065)
In short: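 Cells were plated and cultured 18 h at 37 C/5% CO2, then loaded with calcium dye for 1 h at 37 C. Compounds in DMSO were pin-transferred in agonist mode, and fluorescence (Ex/Em 480/540) was read kinetically for 3 min at 1 s intervals.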

[6] = p53 small molecule agonists, cell-based qHTS assay with human liver microsomes (AID 1963577);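 further: p53 response element beta-lactamase reporter cells with liver microsomes plus NADPH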
In short: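 Reporter activation was measured by LiveBLAzer fluorescence intensity in p53RE-bla cells, which had been exposed to compounds for 16 h at 37 C alongside 0.5 mg/mL human liver microsomes and 0.5 mg/mL NADPH (final concentrations).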

[7] = p53 small molecule agonists, cell-based qHTS assay with rat liver microsomes: qHTS cell viability counter screen (AID 1963580); further: nearly all actives have a fitted effect of over 45% in size
In short: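 p53RE-bla HCT-116 cells (4,000/well) rested 5 h at 37 C, then given Tox21 compounds in DMSO with rat liver microsomes (0.5 mg/mL final) plus NADPH (0.5 mg/mL final) for 16 h at 37 C. Viability read by CellTiter-Glo luminescence after 30 min at room temperature.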

[8] = p53 small molecule agonists, cell-based qHTS assay: qHTS cell viability counter screen (AID 1963581); further: nearly all actives have a fitted effect of over 45% in size
In short: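 p53RE-bla HCT-116 cells were exposed to compounds for 16 h at 37 C; after the beta-lactamase FRET read in the same wells, CellTiter-Glo was added and luminescence (intracellular ATP) read after 30 min at room temperature.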

[9] = p53 small molecule agonists, cell-based qHTS assay (AID 1963582; active means well fitted activation curve with a large enough effect in the signal ratio in the repeat runs, not every such curve was filed as active; the % refers to the signal ratio)
In short: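 p53RE-bla beta-lactamase reporter cells rested 5 h at 37 C/5% CO2, then received compounds in DMSO by pin transfer and were incubated 16 h at 37 C. LiveBLAzer B/G FRET substrate was loaded for 2 h at room temperature before fluorescence reading.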

[10] = target: 5-hydroxytryptamine receptor 2A (Homo sapiens) (UniProt P28223); assay: 5-hydroxytryptamine receptor 2A (HTR2A) small molecule antagonists, cell-based qHTS assay (AID 1963586); further: nearly all actives have a fitted effect of over 45% in size
Sequence of 5-hydroxytryptamine receptor 2A (Homo sapiens) (P28223 whole entry, looked up): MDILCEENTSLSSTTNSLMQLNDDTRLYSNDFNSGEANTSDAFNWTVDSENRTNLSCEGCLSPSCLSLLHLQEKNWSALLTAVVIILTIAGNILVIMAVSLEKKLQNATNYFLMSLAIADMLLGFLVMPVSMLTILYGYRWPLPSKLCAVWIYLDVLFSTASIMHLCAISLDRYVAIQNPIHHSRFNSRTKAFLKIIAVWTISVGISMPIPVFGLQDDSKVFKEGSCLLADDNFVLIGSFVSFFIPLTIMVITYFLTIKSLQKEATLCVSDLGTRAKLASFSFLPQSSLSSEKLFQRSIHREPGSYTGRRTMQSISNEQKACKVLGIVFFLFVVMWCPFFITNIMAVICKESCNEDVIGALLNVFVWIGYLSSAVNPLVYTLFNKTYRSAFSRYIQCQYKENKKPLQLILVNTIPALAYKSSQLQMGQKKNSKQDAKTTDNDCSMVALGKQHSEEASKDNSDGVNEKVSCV
In short: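 Antagonist-mode intracellular calcium assay: DOI (4 nM) added after 5 min compound pre-incubation at room temperature to dye-loaded HTR2A-CHO cells. Fluorescence followed for 3 min, sampled every second.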

[11] = target: 5-hydroxytryptamine receptor 2A (Homo sapiens) (UniProt P28223); assay: 5-hydroxytryptamine receptor 2A (HTR2A) small molecule agonists, cell-based qHTS assay (AID 1963587); further: nearly all actives have a fitted effect of over 30% in size
In short: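 HTR2A-CHO cells, plated 18 h at 37 C/5% CO2, dye-loaded 1 h at 37 C; compounds in DMSO added by pin tool (agonist mode). Intracellular calcium flux read as kinetic fluorescence on FDSS over 2 min at 1 s intervals.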

[12] = target: Muscarinic acetylcholine receptor M1 (Homo sapiens) (UniProt P11229); assay: Cholinergic receptor muscarinic 1 (CHRM1) small molecule antagonists, cell-based qHTS assay (AID 1963588); further: nearly all actives have a fitted effect of over 40% in size; further: potency means the concentration at half of the fitted maximal effect
Sequence of Muscarinic acetylcholine receptor M1 (Homo sapiens) (P11229 whole entry, looked up): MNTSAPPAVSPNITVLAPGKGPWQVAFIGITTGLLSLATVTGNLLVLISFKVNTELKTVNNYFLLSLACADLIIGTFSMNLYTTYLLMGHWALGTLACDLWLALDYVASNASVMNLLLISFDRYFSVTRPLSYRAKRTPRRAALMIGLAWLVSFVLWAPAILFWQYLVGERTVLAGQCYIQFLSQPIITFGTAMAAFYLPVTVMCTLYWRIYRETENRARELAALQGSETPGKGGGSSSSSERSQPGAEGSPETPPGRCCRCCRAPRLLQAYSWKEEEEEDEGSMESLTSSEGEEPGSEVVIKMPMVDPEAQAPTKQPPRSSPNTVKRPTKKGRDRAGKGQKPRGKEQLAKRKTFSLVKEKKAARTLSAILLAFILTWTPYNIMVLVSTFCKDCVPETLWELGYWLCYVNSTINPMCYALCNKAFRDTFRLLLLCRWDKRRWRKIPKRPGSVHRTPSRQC
In short: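 CHRM1-CHO calcium-flux assay, antagonist mode. Cells were seeded 18 h, dye-loaded 1 h at 37 C and given compound for 5 min at RT, then acetylcholine was added at 50nM. FDSS fluorescence was read 3 min; 15 concentrations, three runs.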

[13] = target: Muscarinic acetylcholine receptor M1 (Homo sapiens) (UniProt P11229); assay: Cholinergic receptor muscarinic 1 (CHRM1) small molecule agonists, cell-based qHTS assay (AID 1963589); further: nearly all actives have a fitted effect of over 35% in size
In short: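 CHO cells stably expressing human CHRM1, seeded 18 h at 37 C/5% CO2, dye-loaded 1 h at 37 C, then given compound in agonist mode; intracellular calcium fluorescence read kinetically at 1 s intervals. Fifteen concentrations, three independent runs.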

[14] = cAMP Responsive Elements (CRE) small molecule agonists, cell-based qHTS assay (AID 1963590)
In short: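 CRE-bla HEK 293T cells in DMEM with 10% dialyzed FBS, NEAA, pyruvate and 25 mM HEPES were plated 18 h at 37 C/5% CO2, then exposed to compounds in DMSO for 3 h before LiveBLAzer B/G FRET substrate addition.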

[15] = cAMP Responsive Elements (CRE) small molecule antagonists, cell-based qHTS assay (AID 1963591; active means well fitted inhibition curve with a large enough effect in the signal ratio in the repeat runs, not every such curve was filed as active; the % refers to the signal ratio)
In short: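 CRE-bla HEK293T cells were plated 18 h at 37 °C/5% CO2, pinned with compound in DMSO, then stimulated with NKH477 at 0.25 uM final for 3 h. LiveBLAzer B/G FRET substrate was added and plates incubated 2 h at room temperature.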

[16] = target: Beta-2 adrenergic receptor (Homo sapiens) (UniProt P07550); assay: Adrenergic beta2 receptor (ADRB2) small molecule antagonists, cell-based qHTS assay (AID 1963592); further: series mostly up to about 92 µM; nearly all actives have a fitted effect of over 50% in size
Sequence of Beta-2 adrenergic receptor (Homo sapiens) (P07550 whole entry, looked up): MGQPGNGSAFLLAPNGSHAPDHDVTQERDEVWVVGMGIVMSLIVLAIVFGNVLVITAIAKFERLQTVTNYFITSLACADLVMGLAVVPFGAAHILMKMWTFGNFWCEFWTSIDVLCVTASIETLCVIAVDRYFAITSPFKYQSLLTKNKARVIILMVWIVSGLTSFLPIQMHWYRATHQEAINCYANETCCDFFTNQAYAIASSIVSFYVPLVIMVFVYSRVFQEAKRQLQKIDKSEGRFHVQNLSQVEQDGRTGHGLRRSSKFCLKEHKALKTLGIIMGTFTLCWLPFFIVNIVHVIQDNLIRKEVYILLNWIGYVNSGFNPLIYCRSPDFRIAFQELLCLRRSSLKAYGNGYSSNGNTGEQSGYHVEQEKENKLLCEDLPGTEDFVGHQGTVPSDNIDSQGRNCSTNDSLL
In short: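 Cells (CHO, stable ADRB2 overexpression) incubated 18-20hr at 37C; compounds added from DMSO; agonist mix (1nM isoproterenol, 100uM IBMX, 25uM Ro-20-1724) added; 0.5hr RT; d2-cAMP and anti-cAMP-cryptate added; 1hr RT; 665/615 nm read.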

[17] = target: D(2) dopamine receptor (Homo sapiens) (UniProt P14416); assay: Dopamine D2 receptor (DRD2) small molecule agonists, cell-based qHTS assay (AID 1963594); further: nearly all actives have a fitted effect of over 35% in size
Sequence of D(2) dopamine receptor (Homo sapiens) (P14416 whole entry, looked up): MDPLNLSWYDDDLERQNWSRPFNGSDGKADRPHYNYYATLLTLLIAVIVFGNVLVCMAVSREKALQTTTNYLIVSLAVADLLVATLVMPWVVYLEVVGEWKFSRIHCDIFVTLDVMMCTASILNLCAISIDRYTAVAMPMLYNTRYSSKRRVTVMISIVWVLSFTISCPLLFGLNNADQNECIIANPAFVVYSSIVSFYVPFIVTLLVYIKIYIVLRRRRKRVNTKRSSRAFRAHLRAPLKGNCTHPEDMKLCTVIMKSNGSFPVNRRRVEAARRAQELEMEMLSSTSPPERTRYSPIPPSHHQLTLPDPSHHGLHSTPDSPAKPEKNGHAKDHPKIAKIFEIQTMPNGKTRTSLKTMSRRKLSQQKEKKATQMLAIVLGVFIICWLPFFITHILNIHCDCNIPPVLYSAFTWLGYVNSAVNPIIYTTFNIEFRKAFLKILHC
In short: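 HEK293 cells stably expressing DRD2 were cultured 24 h at 37 C, then given Ro20-1724 (0.1 mM final) and compounds for 10 min at room temperature. NKH477 (200nM) was then added for 30 min. cAMP was read by HTRF.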

[18] = target: D(2) dopamine receptor (Homo sapiens) (UniProt P14416); assay: Dopamine D2 receptor (DRD2) small molecule antagonists, cell-based qHTS assay (AID 1963595; active means well fitted inhibition curve with a large enough effect in the signal ratio in the repeat runs, with a control signal flat; the % refers to the signal ratio)
In short: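 HEK293 cells stably expressing DRD2 were preincubated with 0.1 mM Ro20-1724, then with compound for 10 min at room temperature. Cells were stimulated with 200 nM NKH477 plus 12 nM quinpirole for 30 min, and cAMP was read by HTRF.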

[19] = p53 small molecule agonists, cell-based qHTS assay with human liver microsomes: qHTS cell viability counter screen (AID 1963579); further: nearly all actives have a fitted effect of over 45% in size
In short: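 HLM-supplemented (0.5 mg/mL final) and NADPH-supplemented (0.5 mg/mL final) p53RE-bla cultures, 4,000 cells per well, were dosed with compounds in DMSO for 16 h at 37 C; luminescent ATP detection (CellTiter-Glo, 30 min, room temperature) quantified surviving cells.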

[20] = p53 small molecule agonists, cell-based qHTS assay with rat liver microsomes (AID 1963578)
In short: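 Compound in DMSO added to p53RE-bla cells 5 h post-plating; rat microsomes/NADPH 0.5 mg/mL final; 16 h, 37 C; LiveBLAzer 2 h RT.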

SMILES	Potency [1]	Potency [2]	Potency [3]	Potency [4]	Potency [5]	Potency [6]	Potency [7]	Potency [8]	Potency [9]	Potency [10]	Potency [11]	Potency [12]	Potency [13]	Potency [14]	Potency [15]	Potency [16]	Potency [17]	Potency [18]	Potency [19]	Potency [20]
O=C(Cl)c1ccccc1F	inactive	inactive	inactive	inactive	inactive	inactive	inactive	inactive	inactive	inactive	inactive	inactive	inactive	inactive	inactive	inactive	inactive	inactive		
C[C@@H](Oc1ccc(Cl)cc1Cl)C(=O)O	inactive	inactive	inactive	inactive	inactive	inactive	inactive	inactive		inactive	inactive	inactive	inactive			inactive	inactive	inactive	inactive	
CCOc1cc(OP(=S)(OC)OC)nc(CC)n1	inactive	inactive	inactive	inactive	inactive		inactive	inactive	inactive	inactive	inactive	inactive	inactive	inactive	inactive	inactive	inactive	inactive	inactive	inactive
CC1(C)[C@H](C=C(Cl)Cl)[C@@H]1C(=O)O[C@@H](C#N)c1cccc(Oc2ccccc2)c1	inactive	inactive	inactive	inactive	inactive	inactive	inactive	inactive	inactive	inactive			inactive	inactive	inactive	inactive	inactive	inactive	inactive	
CCCN(CCC)C(=O)Cc1c(-c2ccc(Cl)cc2)nc2ccc(Cl)cn12	inactive	inactive	inactive	inactive	inactive	inactive	inactive	inactive	inactive		inactive	inactive	inactive			inactive	inactive	inactive	inactive	
CN1COCN(Cc2cnc(Cl)s2)/C1=N\[N+](=O)[O-]	inactive	inactive	inactive	inactive	inactive		inactive	inactive	inactive	inactive	inactive	inactive	inactive	inactive	inactive	inactive	inactive	inactive	inactive	inactive
CC(C)[C@H](C(=O)O[C@H](C#N)c1cccc(Oc2ccccc2)c1)c1ccc(Cl)cc1	inactive	inactive	inactive	inactive	inactive	inactive	inactive	inactive		inactive	inactive	inactive	inactive			inactive	inactive	inactive	inactive	
Oc1ccc(Cl)c(Cl)c1Cl	inactive	inactive	inactive	inactive	inactive	inactive	inactive	inactive	inactive		inactive		inactive		inactive	inactive	inactive	inactive	inactive	
CN1[C@@H]2CC[C@H]1CC(O)C2 (some centres not stated)	inactive	inactive	inactive	inactive	inactive	inactive	inactive		inactive		inactive	inactive	inactive	inactive	inactive	inactive	inactive	inactive	inactive	
COc1cccc(C(=O)NN(C(=O)c2cc(C)cc(C)c2)C(C)(C)C)c1C	inactive	inactive	inactive	inactive	inactive		inactive	inactive	inactive	inactive	inactive	14.9 µM (active)	inactive			inactive	inactive	inactive	inactive	inactive
C=CC(=C)C	inactive	inactive	inactive	inactive	inactive		inactive	inactive	inactive	inactive	inactive	inactive	inactive	inactive	inactive	inactive	inactive	inactive	inactive	inactive
N#C/C(N)=C(/N)C#N	inactive	inactive	inactive	inactive	inactive		inactive	inactive	inactive	inactive	inactive	inactive	inactive	inactive	inactive	inactive	inactive	inactive	inactive	inactive
O=[N+]([O-])c1ccc2c3c(cccc13)CC2	inactive	inactive	inactive	inactive	inactive	inactive	inactive	inactive	inactive	inactive	inactive		inactive	inactive		inactive	inactive	inactive	inactive	
NP(N)(=O)NC(=O)c1ccc(F)cc1	inactive	inactive	inactive	inactive	inactive	inactive	inactive	inactive	inactive		inactive	inactive	inactive	inactive	inactive	inactive	inactive		inactive	
CCCCCCCCBr	inactive	inactive	inactive	inactive	inactive		inactive	inactive	inactive	inactive	inactive	inactive	inactive	inactive	inactive	inactive	inactive	inactive	inactive	inactive
OC(c1ccc(F)cc1)(c1cncnc1)c1ccccc1Cl (configuration not stated)	inactive	inactive	inactive	inactive	inactive	inactive	inactive	inactive	inactive	inactive	inactive	inactive		inactive		inactive	inactive	inactive	inactive	
O=c1[nH]oc2c1CCNC2	inactive	inactive	inactive	inactive	inactive	inactive	inactive			inactive	inactive	inactive	inactive	inactive	inactive	inactive	inactive	inactive	inactive	
CC1=NNC(=O)N(/N=C/c2cccnc2)C1	inactive	inactive	inactive	inactive	inactive		inactive	inactive	inactive	inactive	inactive	inactive	inactive	inactive	inactive		inactive		inactive	inactive
CCCCc1c(C)nc(NCC)nc1OS(=O)(=O)N(C)C	inactive	inactive	inactive	inactive	inactive	inactive		inactive		inactive	inactive		inactive			inactive		inactive	inactive	
CCCCP(CCCC)CCCC	inactive	inactive	inactive	inactive	inactive	inactive	inactive	inactive	inactive	inactive	inactive	inactive	inactive		inactive	inactive	inactive	inactive		
CC(C)N(C(=O)COc1nnc(C(F)(F)F)s1)c1ccc(F)cc1	inactive	inactive	inactive	inactive	inactive		inactive	inactive	inactive	inactive	inactive	inactive	inactive	inactive		inactive	inactive		inactive	inactive
CC(C)N(Cc1ccccc1)C(=O)C(C)(C)C	inactive	inactive	inactive	inactive	inactive		inactive	inactive	inactive	inactive	inactive	inactive	inactive	inactive	inactive	inactive		inactive	inactive	inactive
CC(C)CC(C)N (configuration not stated)	inactive	inactive	inactive	inactive	inactive	inactive	inactive	inactive			inactive	inactive	inactive	inactive	inactive		inactive	inactive	inactive	
O=C=Nc1ccc(Cl)cc1	inactive	68.6 µM (active)	inactive	inactive	inactive	inactive	inactive		inactive	inactive	inactive	inactive	inactive	inactive	inactive	inactive	inactive	inactive		
CC[N+]1(C)CCCC(OC(=O)C(O)(c2ccccc2)c2ccccc2)C1 (configuration not stated)	inactive	inactive	inactive	inactive	inactive	inactive	inactive	inactive	inactive	inactive	inactive		inactive	inactive		inactive	inactive	inactive	inactive	
CC(=O)Nc1cc([As](=O)(O)O)ccc1O	inactive	inactive	inactive	inactive	inactive		inactive	inactive	inactive		inactive	inactive	inactive	inactive	inactive	inactive		inactive	inactive	inactive
C#C[C@]1(O)C=C[C@H]2[C@@H]3CCC4=CC(=O)CC[C@@H]4[C@H]3CC[C@@]21CC	inactive	inactive	inactive	inactive	inactive		inactive	inactive	inactive	inactive	inactive	inactive	inactive			inactive	inactive	inactive	inactive	inactive
